Shown are actives, neighbours in structure and some others; about 9.2% of the full set was active somewhere.
Rab9 promoter act: qHTS Assay for Rab9 Promoter Activators; Huh7 Rab9 promoter-luciferase reporter, luminescence, 24 h; Potency, µM (titrated, usually from 9.22 µM), without a hit: at the highest dose activation, negative = inhibition, hits mostly activators; actives 2.8% (n = 320,000); note: % of control where 0% means no effect; nearly all actives have a fitted effect of over 60% in size
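Quantitative HTS format; Huh7 Rab9-luciferase reporter cells (1500/well) receive compound 2 h post-plating, incubate 24 h at 37 °C, then get luciferase reagent for 10 min before luminescence reading.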
FLuc modulator: qHTS profiling assay for firefly luciferase inhibitor/activator using purifed enzyme and Km concentrations of substrates (counterscreen for miR-21 project). purified FLuc, Km substrates, luminescence inhibition. actives 6.9% (n = 360,000). Luciferin 4-monooxygenase (Photinus pyralis), P08659. Potency, µM (highest dose often 57.5 µM), inactives show top-dose activity change, negative = inhibition, usual class: inhibitors. AID 588342, 2011;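 note: plate controls were vehicle for no effect and reference inhibitor for full effect; nearly all actives have a fitted effect of over 55% in size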
Target sequence (P08659 whole entry, looked up): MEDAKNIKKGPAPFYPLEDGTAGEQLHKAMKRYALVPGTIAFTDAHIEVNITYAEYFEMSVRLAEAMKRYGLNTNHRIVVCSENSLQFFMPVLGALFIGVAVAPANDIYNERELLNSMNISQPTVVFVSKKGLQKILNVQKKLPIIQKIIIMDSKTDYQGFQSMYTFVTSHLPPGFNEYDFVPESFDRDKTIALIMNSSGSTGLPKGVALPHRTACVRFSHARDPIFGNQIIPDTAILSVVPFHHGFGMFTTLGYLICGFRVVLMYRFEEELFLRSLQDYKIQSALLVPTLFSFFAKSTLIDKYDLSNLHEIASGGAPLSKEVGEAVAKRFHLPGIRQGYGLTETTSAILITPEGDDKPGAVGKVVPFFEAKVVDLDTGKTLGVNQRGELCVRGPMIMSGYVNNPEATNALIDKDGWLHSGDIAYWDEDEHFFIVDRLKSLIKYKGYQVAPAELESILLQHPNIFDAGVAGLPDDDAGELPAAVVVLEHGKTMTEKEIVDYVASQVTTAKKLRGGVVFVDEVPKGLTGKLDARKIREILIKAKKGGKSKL
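Purified P. pyralis luciferase, 10 nM final, with Km-level 10 uM D-luciferin and 10 uM ATP in 50 mM Tris acetate pH 7.5, 10 mM Mg acetate, 0.01% Tween-20, 0.05% BSA; 6-point qHTS titration about 60 µM downward; luminescence read.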
ELG1 genotox: qHTS screen for small molecules that induce genotoxicity in human embryonic kidney (HEK293T) cells expressing luciferase-tagged ELG1 | HEK293T ELG1-luciferase reporter, luminescence, 16 h | Potency, µM (doses to about 46 µM), inactives show at the highest dose activity change, positive = activation, most hits filed as activators | actives 1.3% (n = 330,000) | AID 504466, 2011; note: % of control where 0% means no effect; nearly all actives have a fitted effect of over 60% in size
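Genotoxicity was scored as increased ELG1-luciferase reporter signal, measured by ONE-Glo luminescence (30 min, room temperature). Compound or vehicle exposure of the HEK293T reporter cells lasted 16 hr at 37°C.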
ELG1 DNA repair: qHTS screen for small molecules that inhibit ELG1-dependent DNA repair in human embryonic kidney (HEK293T) cells expressing luciferase-tagged ELG1. Potency, µM (titrated, usually from 46.1 µM), for the others: top-dose activity change, negative = inhibition, most hits filed as inhibitors. actives 2.3% (n = 330,000). HEK293T ELG1-luciferase reporter, luminescence, 16 h; DNA damage induced by 5-fluorouridine; note: % is set by controls: 0 for no effect and ±100 for the full control effect; nearly all actives have a fitted effect of over 55% in size
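Quantitative HTS, concentration-response format. 2,000 cells/well co-treated with 5-fluorouridine and compound, 16 hr in 5% CO2 at 37 °C; ONE-Glo luminescence read after 30 min.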
NPC1 prom act: qHTS Assay for NPC1 Promoter Activators; Huh7 NPC1 promoter luciferase reporter, 24 h; Potency, µM (series often up to 9.22 µM), for the others: top-dose activation, actives largely listed as activators; actives 2.4% (n = 320,000); AID 485313, 2010; note: % of control where 0% means no effect; nearly all actives have a fitted effect of over 60% in size
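Cells: Huh7 expressing luciferase under the NPC1 promoter, 1500/well. Seeded 2 h, compound added, incubated 24 h at 37 °C. Luciferase reagent, 10 min ambient, then luminescence.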
SMN2 splice up: qHTS Assay for Enhancers of SMN2 Splice Variant Expression; HEK293 SMN2-luciferase splicing reporter, luminescence, 30-36 h; Potency, µM (series often up to 46.1 µM), for the others: at the highest dose activity change, positive = activation, most hits filed as activators; actives 2.8% (n = 210,000); AID 1458, 2008; note: % of control where 0% means no effect; nearly all actives have a fitted effect of over 55% in size
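HEK293 cells carry an SMN2 minigene-luciferase reporter in which exon 7 inclusion puts luciferase in frame. Cells were seeded at 2000 cells/well, attached for 10-12 hours, then exposed to compounds for 30-36 hours at 37C before ONE-Glo luminescence.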
Numbers without * were called inactive; ? = inconclusive; / = no result given; [ ] = another dose, or the depositor's remark. Calls come from the whole dose curve; as a rule, active = well fitted curve in the direction sought with a large enough effect; inconclusive = small, poorly fitted or top-dose-only effect, or another doubt; inactive = no such curve, though single readings can be large; an effect the other way counts as inactive or inconclusive. Potency is the fitted concentration of half-maximal effect.

SMILES	Rab9 promoter act	FLuc modulator	ELG1 genotox	ELG1 DNA repair	NPC1 prom act	SMN2 splice up
CC1(C)Cc2c(sc(N)c2C#N)C(C)(C)N1	-1%	-3%	0%	18%	0%	/
CN(C)c1ccc(/C=C(/NC(=O)c2ccccc2)C(=O)NCCCn2ccnc2)cc1	-1%	4.8µM*	1%	10%	-3%	/
CCc1c(C)nc2cc(-c3cc(OC)cc(OC)c3)nn2c1N1CCCC1	-21%	-4%	-14%	?	-2%	-6%
COc1ccc(CCNC(=O)C(=O)NCC2OCCN2S(=O)(=O)c2ccc3c(c2)OCCO3)cc1OC (stereo not drawn)	3%	0%	-10%	12µM*	-1%	/
Cc1nn(-c2ccccc2C(=O)O)c(=O)c2ccccc12	-2%	-3%	-7%	25%	-1%	/
O=C(Nc1ccc2c(c1)nc1n2CCOC1)c1ccccc1	3.2µM*	15µM*	?	?	2.2µM*	23%
O=C(c1ccc2c(=O)n3c(nc2c1)CCCCC3)N1CCCCC1	-5%	2%	1%	?	-3%	/
CCOc1ccc(N=Nc2c(C)[nH]n(-c3ccccc3)c2=O)cc1	4%	?	-5%	-4%	17%	/
Nc1cc(C(=O)c2ccccc2)ccc1N1CCOCC1	25%	17µM*	6%	?	?	?
CCCn1c(=O)c2sccc2n2c(CCCC(=O)Nc3cccc(CC)c3)nnc12	/	3%	/	/	/	/
Cc1c(CC(=O)NCC(=O)NCC(=O)O)c(=O)oc2c(C)c3oc4c(c3cc12)CCCC4	7%	?	0%	3%	1%	/
Cc1nc2c(C)cccc2cc1C(=O)N/N=C/c1ccc(N(C)C)cc1	2%	?	0%	-18%	0%	?
CC(=O)c1cccc(NC(=S)NC(=O)c2ccc(C)cc2Cl)c1	?	15µM*	12%	?	24%	?
CCOc1ccc(NC(=O)Cn2nnc(C(=O)NCCc3ccc(OC)c(OC)c3)c2N)cc1	5%	-1%	-1%	-13%	2%	-9%
Cc1cc(C)cc(OCC(=O)Nc2nonc2-c2ccc(Br)cc2)c1	/	-5%	/	/	/	/
Cc1cccc(NC(=O)c2cccc(NC(=O)c3ccccc3)c2)n1	14%	21µM*	-7%	-7%	0%	/
CCOC(=O)C1=C(CS(=O)(=O)c2cccc(C(F)(F)F)c2)NC(=O)NC1c1cccc(OC)c1 (stereo not drawn)	/	-9%	/	/	/	7%
Cc1cc(C(=O)N/N=C/c2ccc([N+](=O)[O-])s2)n[nH]1	-14%	-2%	-9%	16µM*	4%	/
CCCNC(=O)/C=C/c1ccc(C(C)C)cc1	28%	17µM*	?	?	22%	?
COc1ccc(NC(=O)C2CCN(S(=O)(=O)c3cccc4cccnc34)CC2)cc1OC	-2%	1%	2%	?	-1%	22%
O=C(Nc1ccc(-c2nc3ccccc3[nH]2)cc1)C1CCCO1 (stereo not drawn)	0.32µM*	1.2µM*	0.41µM*	?	0.35µM*	2.2µM*
COc1cc(/C=N/N=C2/C(=O)Nc3ccccc32)ccc1O	-1%	6.7µM*	?	?	21%	-10%[1.84 µM]
CCOC(=O)c1c(C)[nH]c(C)c1S(=O)(=O)N1CCCC(C(=O)N2CCN(c3cc(C)ccc3C)CC2)C1 (stereo not drawn)	/	-12%	/	/	/	/
O=C(Nc1cc(Cl)ccc1Cl)c1noc2c1CCCC2	-2%	-9%	1%	15%	2%	/
Cc1ccccc1C1C=C(c2ccc(Cl)cc2)Nc2nnnn21 (stereo not drawn)	/	-2%	/	/	/	/
SMILES	Rab9 promoter act	FLuc modulator	ELG1 genotox	ELG1 DNA repair	NPC1 prom act	SMN2 splice up
CCOCCCNC(=O)c1ccc(NC(=O)N2CCCCc3ccccc32)cc1	/	1%	/	/	/	/
COc1ccc(-c2nc(-c3ccccc3)c(-c3cc([N+](=O)[O-])ccc3C)[nH]2)cc1OC	-2%	5%	-5%	10µM*	-4%	-19%
COc1cccc(/C=C/C(=C2/C(=O)N(c3ccccc3)N=C2C)c2ccccc2)c1OC	-2%	-13%	3%	7.3µM*	1%	-43%
COc1ccc(S(=O)(=O)CCC(=O)N2CCN(c3ccccc3F)CC2)cc1	-6%	2%	-3%	8%	-2%	/
O=C(NC1CCCCC1)C(c1ccc2ncccc2c1)N(Cc1cccs1)C(=O)c1cccs1 (stereo not drawn)	8%	-5%	-8%	16µM*	-1%	-9%
COc1ccc2c(c1)c1c(c(=O)n(Cc3ccccc3)c(=O)n1Cc1cc(C)ccc1C)n2C	/	0%	/	/	/	/
CC(=O)NCCC(=O)Nc1sc2c(c1-c1nc3ccccc3[nH]1)CCCC2	0%	?	-6%	15µM*	-6%	1%
C=CCn1c(=O)/c(=C/c2ccc(Cl)cc2)s/c1=C(/C#N)c1nnc2n1CCCCC2	0%	4%	-33%	21µM*	-3%	12%
CC(C)NC(=S)N/N=C/c1ccc2c(c1)OCCO2	?	6.7µM*	11%	?	28%	9%
CCN(CC)CCCNC(=O)c1sc2nc3n(c(=O)c2c1C)CCCCC3	/	5%	/	/	/	/
COc1ccc(CCNC(=O)c2cc(-c3ccncc3)nc3c(Cl)cccc23)cc1OC	-7%	-1%	-11%	?	-3%	26%
CCOC(=O)c1[nH]c(C)c(C(=O)Nc2ccc(C)c(C)c2)c1C	1.4µM*	-9%	11%	0%	?	18%
CCCN=C(C)C1=C(O)c2ccccc2C1=O	?	21µM*	?	?	?	13µM*
O=C(CN1C(=O)c2ccccc2S1(=O)=O)c1ccc2c(c1)OCCO2	-47%	5.4µM*	-12%	?	-37%	/
COCC(C)n1c(C)cc(C(=O)COc2ccc(N(C)S(=O)(=O)c3ccc(NC(C)=O)cc3)cc2)c1C (stereo not drawn)	-6%	?	-2%	4.1µM*	-3%	/

Screening results deposited in PubChem by National Center for Advancing Translational Sciences (NCATS).
